# D2 antag = D2 dopamine receptor (human) antagonism. AID 485344. inhibition, % at 10 µM. HEK293 TREx D2 cells, calcium flux, dopamine EC80. P14416. hit rate 2% among 340,000; in the data active means inhibition above about 30%; inactive means below that, where a call was filed
# Target sequence (P14416 whole entry, looked up): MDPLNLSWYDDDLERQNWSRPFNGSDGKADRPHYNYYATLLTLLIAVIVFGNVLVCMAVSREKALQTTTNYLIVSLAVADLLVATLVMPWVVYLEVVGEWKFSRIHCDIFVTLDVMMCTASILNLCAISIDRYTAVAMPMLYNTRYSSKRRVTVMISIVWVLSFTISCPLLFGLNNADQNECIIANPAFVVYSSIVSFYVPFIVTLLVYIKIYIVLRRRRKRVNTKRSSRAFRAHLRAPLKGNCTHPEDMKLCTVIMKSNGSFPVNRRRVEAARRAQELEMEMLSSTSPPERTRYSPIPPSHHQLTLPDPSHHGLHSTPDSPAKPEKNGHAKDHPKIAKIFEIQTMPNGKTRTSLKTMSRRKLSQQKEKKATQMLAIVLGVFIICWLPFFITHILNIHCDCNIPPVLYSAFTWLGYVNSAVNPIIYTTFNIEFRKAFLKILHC
#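 Calcium mobilization kinetics were recorded at 1 s intervals in tetracycline-induced HEK293 T-REx D2 cells, first for 180 s after compound addition and then 180 s after EC80 dopamine.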
# D2 ag-1 = activates the human D2 dopamine receptor; P14416; DiscoveRx PathHunter D2 beta-arrestin, luminescence, 90 min; 100% = 57 uM dopamine signal; activation, % (no concentration beside the values); hit rate 0.084% among 360,000; AID 624465; in the data active means activation above about 40%; inconclusive means between about 15% and that limit
#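 DiscoveRx PathHunter D2 beta-arrestin cells (2,100/well) attached overnight, then compound-stimulated 90 min at 37 C in HBSS/10 mM HEPES/0.1% Tween-20 buffer; beta-galactosidase complementation read by luminescence after 1 h at ambient temperature. Dopamine 57 uM final (EC100) as control.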
# D2 PAM-1 = positive allosteric modulators of human D2 dopamine receptor | hit rate 0.34% among 340,000 | potentiation, % at 10 µM | P14416 | HEK293 T-REx D2, calcium flux, EC20 dopamine potentiation;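 active means potentiation over 3 SD above the plate norm, cut at about 30% in these data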
#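 Cells plated with tetracycline inducer and held overnight at 30 C; calcium dye loaded 30–90 min at room temperature; baseline taken, compound added and read 180 s; EC20 dopamine then added and read 180 s.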
# D2 ag-2 = D2 dopamine receptor (human) agonism. P14416. hit rate 0.53% among 340,000. activation, % at 2 µM. HEK293 T-REx D2 cells, calcium flux agonist mode;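 active means activation over 3 SD above normal in the single-dose calcium agonist read, cut at about 30% in these data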
#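 In this primary screen, compounds producing a positive calcium signal within 180 s of addition to tetracycline-induced, force-coupled HEK293 Trex D2 cells are flagged; cells are dye-loaded with a no-wash calcium kit beforehand.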
# D2 PAM-2 = positive allosteric modulators of human D2 dopamine receptor | DiscoveRx D2 beta-arrestin cells, luminescence, 90 min; 100% = 57 uM dopamine signal | potentiation, % (concentration not given with the values) | hit rate 0.23% among 360,000 | AID 624464; in the data active means potentiation above about 50%; inconclusive means mostly about 30% to 49%
#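 PathHunter D2 cells, attached overnight at 37 deg C, received compound in DMSO plus dopamine at EC20 (50 nM final) for 90 min at 37 deg C. Beta-arrestin recruitment was read as luminescence after 1 h with detection reagent at ambient temperature.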
# Hits are given with their value; - = inactive; ? = inconclusive; . = no result shown. The list is not random: actives were taken first. Their share in the collection is about 2.4%.
SMILES,D2 antag,D2 ag-1,D2 PAM-1,D2 ag-2,D2 PAM-2
N/C(=N\OC(=O)c1ccccc1F)c1cccc([N+](=O)[O-])c1,-,66,-,-,-
CC1CCN(C2CCN(S(=O)(=O)c3ccc(F)cc3)CC2)CC1,-,-,-,-,-
Cn1nccc1NC(=O)Nc1ccc(Cl)cc1,43,-,-,-,-
Cc1ccc(CNC(=O)CO/N=C/c2ccc(C(C)(C)C)cc2)cc1,37.9,-,-,-,-
COCCCNCCCCOc1ccccc1-c1ccccc1,89,-,-,-,-
O=C1c2cccc3c(N4CCCCC4)ccc(c23)C(=O)N1CCO,-,-,-,-,-
CN1C(=O)c2oc3ccccc3c(=O)c2C1c1cccnc1 (stereo not given),.,-,.,.,-
Cc1cc(=O)oc2cc(OCC(=O)NCc3ccco3)ccc12,-,-,35,-,-
Cc1nc2nc(C(F)(F)F)[nH]n2c(=O)c1Cc1ccccc1,.,.,-,-,.
Cc1cc(C)cc(NC(=O)COC(=O)c2ccc(CN3CCCC3=O)cc2)c1,-,-,-,-,-
C=CCN1C(=O)C(CC(=O)O)SC1=Nc1ccc(N=Nc2ccccc2)cc1 (stereo not given),-,-,39.5,-,-
Cc1ccc(NC(c2nnc(-c3ccccc3)o2)c2ccccc2F)c([N+](=O)[O-])c1 (stereo not given),.,.,-,-,.
Cc1ccc(C(=O)Nc2oc(-c3ccccc3)cc2C#N)cc1,31,-,-,-,-
CCOC(=O)c1c(NC(=O)Nc2ccc(Cl)cc2)sc(C)c1C,36,-,-,-,-
O=C(Nc1ccc(S(=O)(=O)N2CCCC2)cc1)c1ccc(CN2CCc3ccccc3C2)cc1,64,-,-,-,-
Cc1nc2sc(C(=O)OCC(=O)N3c4ccccc4CC3C)c(C)c2c(=O)[nH]1 (stereo not given),52,-,-,-,-
CC(=O)c1c(C)oc2c1cc(O)c1ccccc12,-,-,-,-,-
O=C(COC(=O)c1ccc(F)c(S(=O)(=O)N2CCOCC2)c1)c1ccc(Cl)cc1,-,-,-,-,-
CC1CCN(C(=O)CN2C(=O)C(=O)N(C)C2=O)c2ccccc2S1 (stereo not given),44,-,-,-,-
Cc1cccc(C)c1Nc1c(-c2ccc(Cl)s2)nc2ncccn12,.,.,-,-,.
CN(C)/C=N/c1ncc(C(=O)c2ccc(Cl)cc2Cl)s1,-,-,-,-,-
COc1ccc(NC(=O)CN2C(=O)c3ccccc3S2(=O)=O)cc1OC,-,-,33,-,-
COc1ccccc1N1CCN(CCCCNC(=O)c2ccc3ccccc3c2)CC1,75.4,.,.,.,.
O=C(CCc1nc(-c2ccccc2)no1)Nc1cccnc1,57.9,-,-,-,-
CCNC(=O)CCCN1C(=O)CCn2nc(-c3cccn3C)cc21,.,.,-,-,.
SMILES,D2 antag,D2 ag-1,D2 PAM-1,D2 ag-2,D2 PAM-2
CC1(NC(=O)c2ccccc2)CCN(CCc2cccs2)C1=O (stereo not given),.,-,-,.,-
COc1ccc2cc(C#N)c(SCC(=O)N3CC(=O)Nc4ccccc43)nc2c1,.,-,-,.,-
COc1cc2cc(C(c3nnnn3C3CCCC3)N3CCc4ccccc43)c(=O)[nH]c2cc1OC (stereo not given),-,-,-,-,-
Cc1noc(C)c1C(=O)OCC(=O)NC1CC1,-,-,-,-,-
CN(C)CCN(C(=O)c1ccc(S(=O)(=O)N2CCc3ccccc32)cc1)c1nc2ccc(F)cc2s1,68.8,-,-,-,-
Cc1ccc(Cl)cc1NC(=O)Cn1ncc2c(C)n(Cc3ccccc3F)c(C)c2c1=O,.,.,-,-,.
O=C(N/N=C\c1cn[nH]c1-c1ccccc1)c1ccc([N+](=O)[O-])cc1,57.8,-,-,-,-
CCCOC(=S)NC(=O)c1sc2ccccc2c1Cl,31,-,-,-,-
CCCCOc1ccc(C(=O)N2CCN(c3ccc(N4CCOCC4)nn3)CC2)cc1,-,-,-,-,-
